Measured values: PubChem BioAssay (NCI)
This is part of a sample that, as a whole, favours compounds with a hit. Of some 83,000 tested, about 20% had one in any assay.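 Negative percent growth values reflect cell death: -40 means 40% of the cells present at the start died, and -100 means all died.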 The source made the active and inactive calls. The calls were made as follows: active = growth percent below 10; inactive = the rest.

How the values were obtained:
Assay in all cases: NCI-60 one-dose screen, 48 h (100 = growth as untreated, 0 = no growth, -100 = all killed)
HT29 colon = conditions: 10 µM unless noted
SNB-75 CNS = conditions: 10 µM unless noted
SNB-19 CNS = conditions: 10 µM unless noted
U251 CNS = conditions: 10 µM unless noted
PC-3 prostate = conditions: 10 µM unless noted
SK-MEL-5 melanoma = conditions: 10 µM unless noted
UACC-62 melanoma = conditions: 10 µM unless noted
LOX IMVI melanoma = conditions: 10 µM unless noted
SK-MEL-28 melanoma = conditions: 10 µM
SK-MEL-2 melanoma = conditions: 10 µM unless noted
SN12C renal = conditions: 10 µM unless noted
UO-31 renal = conditions: 10 µM unless noted
TK-10 renal = conditions: 10 µM unless noted
ACHN renal = conditions: 10 µM unless noted
CAKI-1 renal = conditions: 10 µM unless noted
A498 renal = conditions: 10 µM unless noted
CCRF-CEM leukemia = conditions: 10 µM unless noted
MOLT-4 leukemia = conditions: 10 µM unless noted
SR leukemia = conditions: 10 µM unless noted
EKVX NSCLC = conditions: 10 µM unless noted

Measured: growth

CCOC(=O)c1cc2c(n1Cc1cccc(OC)c1)-c1oncc1CCC2
inactive: HT29 colon 10% | SNB-19 CNS 39.4% | U251 CNS 27.3% | PC-3 prostate 38.8% | UACC-62 melanoma 31% | LOX IMVI melanoma 33.7% | SK-MEL-28 melanoma 47.8% | SK-MEL-2 melanoma 36.9% | SN12C renal 56.7% | UO-31 renal 16.7% | TK-10 renal 48.1% | ACHN renal 47.3% | CAKI-1 renal 29.6% | MOLT-4 leukemia 35.8% | SR leukemia 10.1%
active: SNB-75 CNS 7.49% | SK-MEL-5 melanoma 1.56% | A498 renal 6.51% | CCRF-CEM leukemia 3.19%

CC(=Nc1ccccc1)C1=C(O)C(Cc2ccc(F)cc2)NC1=O (stereo not drawn)
inactive: SNB-75 CNS 17.9% | SNB-19 CNS 42.4% | U251 CNS 28.2% | PC-3 prostate 18.3% | SK-MEL-5 melanoma 25.1% | UACC-62 melanoma 23.5% | LOX IMVI melanoma 36.2% | SK-MEL-28 melanoma 45.3% | SK-MEL-2 melanoma 17.6% | SN12C renal 49.1% | UO-31 renal 44.3% | TK-10 renal 41.9% | ACHN renal 50.9% | CAKI-1 renal 33.6% | A498 renal 19.3% | CCRF-CEM leukemia 10.7% | MOLT-4 leukemia 14.5%
active: HT29 colon 2.78% | SR leukemia 6.59%

Cc1[nH]c2ccccc2c(=O)c1CC=C(Cl)Cl
active: HT29 colon -59.8% | LOX IMVI melanoma 3.09% | SR leukemia -8.18%
inactive: SNB-75 CNS 63.1% | SNB-19 CNS 56.7% | U251 CNS 18.9% | PC-3 prostate 43.6% | SK-MEL-5 melanoma 72.2% | UACC-62 melanoma 63.9% | SK-MEL-28 melanoma 74.8% | SK-MEL-2 melanoma 46.2% | SN12C renal 48.2% | UO-31 renal 20.4% | TK-10 renal 43.4% | ACHN renal 26.8% | CAKI-1 renal 45.8% | A498 renal 96.9% | CCRF-CEM leukemia 21.5% | MOLT-4 leukemia 19.3%

COc1cc(C(C)n2cc(-c3ccccc3)nn2)ccc1OC1CCCC1 (stereo not drawn)
inactive: HT29 colon 82.4% | SNB-75 CNS 75.5% | SNB-19 CNS 79.2% | U251 CNS 79% | PC-3 prostate 65.2% | SK-MEL-5 melanoma 25.9% | UACC-62 melanoma 63.6% | LOX IMVI melanoma 60.6% | SK-MEL-28 melanoma 98.8% | SK-MEL-2 melanoma 72.9% | SN12C renal 75.2% | UO-31 renal 50.9% | TK-10 renal 71.8% | ACHN renal 53.4% | CAKI-1 renal 49.6% | A498 renal 55.6% | CCRF-CEM leukemia 53.5% | MOLT-4 leukemia 48.6%

Oc1ccc(-c2nc(-c3ccc4oc5ccc(-c6[nH]c(-c7ccc(O)cc7)nc6-c6ccccc6)cc5c4c3)c(-c3ccccc3)[nH]2)cc1
inactive: HT29 colon 34.6% | SNB-75 CNS 39.2% | SNB-19 CNS 63.5% | U251 CNS 58.2% | PC-3 prostate 52.1% | SK-MEL-5 melanoma 70.8% | UACC-62 melanoma 49.9% | LOX IMVI melanoma 67.5% | SK-MEL-28 melanoma 77.8% | SK-MEL-2 melanoma 93.7% | SN12C renal 39.3% | UO-31 renal 39.2% | TK-10 renal 80.3% | ACHN renal 73.5% | CAKI-1 renal 69.5% | A498 renal 77.5% | CCRF-CEM leukemia 43.9% | MOLT-4 leukemia 57.1% | SR leukemia 43.1%

Cc1ccc2cc3c(N)c4c(C)ccc(C)c4nc3nc2c1
active: HT29 colon 4.73% | U251 CNS -5.79% | UACC-62 melanoma -73% | LOX IMVI melanoma -53.8% | SK-MEL-28 melanoma -80.6% | SK-MEL-2 melanoma -33.2% | CAKI-1 renal 7.98% | SR leukemia -9.96%
inactive: SNB-75 CNS 41.2% | SNB-19 CNS 80.2% | PC-3 prostate 63.9% | SK-MEL-5 melanoma 11.8% | SN12C renal 63.9% | UO-31 renal 10.4% | TK-10 renal 66.6% | ACHN renal 60.8% | A498 renal 41.9% | CCRF-CEM leukemia 39.6% | MOLT-4 leukemia 44.8%

COc1ccc(-c2nc(-c3ccccn3)c(-c3ccccn3)n2CC(C)C)cc1OC1CCCC1
active: UACC-62 melanoma 9.71% | SK-MEL-2 melanoma -4.88% | SN12C renal 8.15% | UO-31 renal -13.8% | A498 renal -14.3% | CCRF-CEM leukemia 1.08% | MOLT-4 leukemia -31.7%
inactive: HT29 colon 12.2% | SNB-75 CNS 20.5% | SNB-19 CNS 24.2% | U251 CNS 11.1% | PC-3 prostate 12.6% | SK-MEL-5 melanoma 15.5% | LOX IMVI melanoma 20.8% | SK-MEL-28 melanoma 35.9% | TK-10 renal 28.5% | ACHN renal 16.8% | CAKI-1 renal 10.5%

COc1ccc(/C(C#N)=C/c2nc3c(N4CCOCC4)nc(Cl)nc3n2C)cc1OC
active: HT29 colon 3.73% | SNB-75 CNS -7.9% | PC-3 prostate 9.66% | SK-MEL-5 melanoma -50.5% | UACC-62 melanoma -5.32% | LOX IMVI melanoma -71% | UO-31 renal -92.9% | TK-10 renal -21.1% | CAKI-1 renal -14.2% | A498 renal -27.8% | MOLT-4 leukemia 2.05%
inactive: SNB-19 CNS 23.5% | U251 CNS 12.5% | SK-MEL-28 melanoma 15.1% | SK-MEL-2 melanoma 42.7% | EKVX NSCLC 20.1% | SN12C renal 11.2% | CCRF-CEM leukemia 11.8% | SR leukemia 17.7%

CCOc1ccccc1CN1CCc2nc3cc(C(C)(C)C)[nH]n3c(=O)c2C1
inactive: HT29 colon 94.8% | SNB-75 CNS 105% | SNB-19 CNS 94.8% | U251 CNS 104% | PC-3 prostate 109% | SK-MEL-5 melanoma 101% | UACC-62 melanoma 102% | LOX IMVI melanoma 96.7% | SK-MEL-28 melanoma 112% | SK-MEL-2 melanoma 98.3% | SN12C renal 104% | UO-31 renal 93.4% | TK-10 renal 97.6% | ACHN renal 95.4% | CAKI-1 renal 99.9% | A498 renal 101% | CCRF-CEM leukemia 91.8% | MOLT-4 leukemia 94.7% | SR leukemia 88.5%

COC(=O)c1cc2c(n1Cc1ccccc1)-c1oncc1CCC2
inactive: HT29 colon 30.9% | SNB-75 CNS 67.2% | SNB-19 CNS 81.8% | U251 CNS 68.6% | PC-3 prostate 77.4% | SK-MEL-5 melanoma 58.6% | UACC-62 melanoma 49.7% | LOX IMVI melanoma 67.8% | SK-MEL-28 melanoma 62.5% | SK-MEL-2 melanoma 47.7% | SN12C renal 73.2% | UO-31 renal 79.9% | TK-10 renal 102% | ACHN renal 79.8% | CAKI-1 renal 78.7% | A498 renal 53.8% | CCRF-CEM leukemia 61.7% | MOLT-4 leukemia 61.7% | SR leukemia 12.2%

COc1ccc(-c2nsc3c2NC(=O)CC3c2ccc3c(c2)OCCO3)cc1 (stereo not drawn)
inactive: SNB-75 CNS 35.1% | SNB-19 CNS 56.8% | U251 CNS 24.3% | PC-3 prostate 23.6% | SK-MEL-5 melanoma 27% | UACC-62 melanoma 32.2% | LOX IMVI melanoma 44.3% | SK-MEL-28 melanoma 43.1% | SK-MEL-2 melanoma 57.5% | SN12C renal 44.4% | UO-31 renal 53.6% | TK-10 renal 43.4% | ACHN renal 46% | CAKI-1 renal 38.6% | A498 renal 19% | CCRF-CEM leukemia 14% | MOLT-4 leukemia 28.3% | SR leukemia 28.9%
active: HT29 colon -0.622%

COC(=O)[C@H](NC(=O)C1(C)CCC[C@]2(C)[C@H]3C[C@H]4C(C(C)C)=C[C@]3(CC[C@@H]12)[C@@H]1C(=O)CCC(=O)[C@@H]14)C(C)C (stereo partly drawn)
inactive: HT29 colon 109% | SNB-75 CNS 83.7% | SNB-19 CNS 92.9% | U251 CNS 99.1% | PC-3 prostate 90.8% | SK-MEL-5 melanoma 101% | UACC-62 melanoma 84.4% | LOX IMVI melanoma 90.5% | SK-MEL-28 melanoma 99.7% | SK-MEL-2 melanoma 116% | EKVX NSCLC 94.9% | SN12C renal 99.8% | UO-31 renal 90.7% | TK-10 renal 127% | CAKI-1 renal 88.4% | A498 renal 110% | CCRF-CEM leukemia 104% | MOLT-4 leukemia 102% | SR leukemia 89.7%

O=C(c1nc2ccccc2[nH]1)C1C(c2ccc([N+](=O)[O-])cc2)C2CC3CCCCC3N2[C@@]12C(=O)Nc1cc(Cl)ccc12 (stereo partly drawn)
inactive: HT29 colon 18.5% | SNB-75 CNS 27.4% | SNB-19 CNS 27.5% | U251 CNS 25.5% | PC-3 prostate 22.3% | UACC-62 melanoma 20.5% | LOX IMVI melanoma 25.1% | SK-MEL-28 melanoma 44.9% | SK-MEL-2 melanoma 48.3% | EKVX NSCLC 16.6% | SN12C renal 34.1% | UO-31 renal 13.1% | TK-10 renal 36.7% | CAKI-1 renal 41.5% | CCRF-CEM leukemia 24.2% | SR leukemia 19.6%
active: SK-MEL-5 melanoma -57.1% | A498 renal -1.18% | MOLT-4 leukemia 8.23%

Cn1c(C(=O)c2cccc3ccccc23)nc2ccccc21
active: U251 CNS 5.7% | SK-MEL-5 melanoma -38.1% | UACC-62 melanoma -27.2% | LOX IMVI melanoma 2.82% | SK-MEL-2 melanoma 9.69% | UO-31 renal -21.3% | CAKI-1 renal -11.9% | CCRF-CEM leukemia 8.07% | MOLT-4 leukemia 9.16% | SR leukemia 4.54%
inactive: HT29 colon 20.7% | SNB-75 CNS 38.9% | SNB-19 CNS 10.3% | PC-3 prostate 27.7% | SK-MEL-28 melanoma 40.8% | SN12C renal 11.8% | TK-10 renal 21.3% | ACHN renal 11% | A498 renal 36.3%

Cc1ccc(N=NC2C(=O)N(c3ccc(Cl)cc3)N(c3ccc(Cl)cc3)C2=O)cc1
inactive: HT29 colon 104% | SNB-75 CNS 84.1% | SNB-19 CNS 91.1% | U251 CNS 99% | PC-3 prostate 93.4% | SK-MEL-5 melanoma 91.6% | UACC-62 melanoma 92.4% | LOX IMVI melanoma 96.6% | SK-MEL-28 melanoma 99.1% | SK-MEL-2 melanoma 105% | EKVX NSCLC 94.1% | SN12C renal 96.4% | UO-31 renal 73.1% | TK-10 renal 132% | CAKI-1 renal 92.4% | A498 renal 88.6% | CCRF-CEM leukemia 96.3% | MOLT-4 leukemia 100% | SR leukemia 120%
